{"source": "PubChem BioAssay AID2016", "about": "(NMMLSC, 2009)", "note": "Screen size: about 330,000 compounds; about 1,700 (0.52%) were called active. This excerpt belongs to a sample that is enriched for actives. Unmarked numbers belong to inactive results.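 How the source made its calls: active means GFP response versus DMSO above a set limit, roughly screen mean plus 3 SD (cut at about 180% in these data); inconclusive means fewer than 70 cells counted for a yeast strain; inactive means the rest.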"}
{"test": "modulators of MEP2-GFP levels in yeast, primary screen, S. cerevisiae, multiplex flow cytometry, MLPCN library (AID 2016);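 further: median GFP fluorescence of the barcode-gated MEP2-GFP cells per well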", "details": "S. cerevisiae MEP2-GFP strain, 3 h, at 10 µM, active compounds read high, 100% = DMSO control level"}
{"smiles": "COc1cccc(-c2nc(CS(=O)(=O)CC(=O)NCCc3ccc(OC)c(OC)c3)c(C)o2)c1", "GFP response vs DMSO": "98.7%"}
{"smiles": "Cc1cc(C)cc(N(CC(=O)NC2CCCC2)C(=O)CCC(=O)Nc2nccs2)c1", "GFP response vs DMSO": "107%"}
{"smiles": "CCN(CCCNC(=O)CSc1cc(=O)n(C)c2cc(Cl)ccc12)Cc1ccccc1", "GFP response vs DMSO": "102%"}
{"smiles": "CCOC(=O)c1sc2nc(C)nc(SCC(N)=O)c2c1C", "GFP response vs DMSO": "105%"}
{"smiles": "COc1ccc(-c2sc3ccc(OC)cc3c2C#Cc2ccccn2)cc1", "GFP response vs DMSO": "87.4%"}
{"smiles": "O=c1c2c(nc3nc[nH]n13)CCC2", "GFP response vs DMSO": "532% [may fluoresce violet] (active)"}
{"smiles": "O=C(c1cccs1)N(Cc1cc2ccccc2[nH]c1=O)CC1CCCO1", "note": "(stereo not drawn)", "GFP response vs DMSO": "103%"}
{"smiles": "CCc1ccccc1S(=O)(=O)Cc1ccc(C(=O)NCCc2ccccc2)o1", "GFP response vs DMSO": "109%"}
{"smiles": "COc1ccc(C(=O)Nc2cccc(S(C)(=O)=O)c2)cc1", "GFP response vs DMSO": "112%"}
{"smiles": "CCOC(=O)C1CCN(C(=O)C2CCN(S(=O)(=O)CC)CC2)CC1", "GFP response vs DMSO": "98.5%"}
{"smiles": "CN(Cc1ccc(F)cc1)C(=O)CN1C(=O)c2ccccc2S1(=O)=O", "GFP response vs DMSO": "95%"}
{"smiles": "Cc1cc(C)c2nc(N(CCN(C)C)C(=O)/C=C/c3cccs3)sc2c1", "GFP response vs DMSO": "110%"}
{"smiles": "COc1ccc(OC)c(NC(=O)CSc2nc(-c3ccccc3)cc(=O)[nH]2)c1", "GFP response vs DMSO": "107%"}
{"smiles": "CC(=O)NC(CC(=O)Nc1ccc(S(=O)(=O)N2CCOCC2)cc1)c1ccccc1", "note": "(stereo not drawn)", "GFP response vs DMSO": "95.3%"}
{"smiles": "COC(=O)C(C)n1cnc2c(nnn2-c2ccc(F)cc2)c1=O", "note": "(stereo not drawn)", "GFP response vs DMSO": "95.3%"}
{"smiles": "CCC(C)(C)NC(=O)C(c1cccn1C)N(Cc1ccc(C)cc1)C(=O)Cn1nnc2ccccc21", "note": "(stereo not drawn)", "GFP response vs DMSO": "200% [may fluoresce violet] (active)"}
{"smiles": "COc1ccc2[nH]c(=O)c(C3c4cc(OC)c(OC)cc4CCN3C(=O)c3ccco3)cc2c1", "note": "(stereo not drawn)", "GFP response vs DMSO": "105%"}
{"smiles": "CC(NCC(=O)Nc1cc(Cl)cc(Cl)c1)c1ccccc1", "note": "(stereo not drawn)", "GFP response vs DMSO": "91.3%"}
{"smiles": "CCOc1ccc(C(C(=O)NCCOC)N(CCOC)C(=O)CCC(=O)Nc2ccccn2)cc1", "note": "(stereo not drawn)", "GFP response vs DMSO": "296% [may fluoresce violet] (active)"}
{"smiles": "COc1ccccc1NC(=O)C[n+]1ccccc1", "GFP response vs DMSO": "108%"}
{"smiles": "C=CCC1=C/C(=C\\c2c(N)n3nc(CC(=O)N4CCOCC4)sc3nc2=O)C=C(OC)C1=O", "GFP response vs DMSO": "102%"}
{"smiles": "Nc1c(C(=O)c2cccs2)sc2nsc(SCCN3CCCCC3)c12", "GFP response vs DMSO": "221% (active)"}
{"smiles": "CC1CCC(NS(=O)(=O)c2ccc3c(c2)n(C)c(=O)c(=O)n3C)CC1", "note": "(stereo not drawn)", "GFP response vs DMSO": "102%"}
{"smiles": "O=C(COC(=O)c1ccc(O)cc1O)c1ccc2c(c1)OCCO2", "GFP response vs DMSO": "110%"}
{"smiles": "CN(CCO)Cc1csc2ccc(Br)cc12", "GFP response vs DMSO": "112%"}
{"smiles": "Cc1nc2c(ncn2-c2ccccc2)c(=O)n1NC(=O)CN1CCCC1", "GFP response vs DMSO": "194% [may fluoresce violet] (active)"}
{"smiles": "CCN(CC)c1ccc([N+](=O)[O-])cc1C(=O)O", "GFP response vs DMSO": "109%"}
{"smiles": "CCC(Oc1ccccc1)C(=O)NCc1cccnc1", "note": "(stereo not drawn)", "GFP response vs DMSO": "101%"}
{"smiles": "Cc1ccc(C(=O)N2CC(=O)Nc3ccccc32)o1", "GFP response vs DMSO": "101%"}
{"smiles": "COc1ccccc1C(=O)NCC(=O)OCC(=O)Nc1nnc(-c2ccccc2)o1", "GFP response vs DMSO": "99.7%"}
{"smiles": "Cc1onc(-c2ccccc2)c1C(=O)NNC(=S)NC(=O)c1ccc(F)cc1", "GFP response vs DMSO": "176% [may fluoresce violet] (active)"}
{"smiles": "CCOC(=O)c1c(CN2CCOCC2)n(-c2ccccc2)c2ccc(O)cc12", "GFP response vs DMSO": "240% [may fluoresce violet] (active)"}
{"smiles": "O=C(CCN1C(=O)[C@@H]2Cc3ccccc3CN2C1=O)NCCc1ccccc1", "GFP response vs DMSO": "106%"}
{"smiles": "CCOC(=O)c1c(CN(C)C)n(-c2ccccc2)c2cc(Br)c(O)cc12", "GFP response vs DMSO": "96.5%"}
{"smiles": "CCOC(=O)c1cnc(SCC(=O)Nc2cccc(OC)c2)nc1N", "GFP response vs DMSO": "90.7%"}
{"smiles": "O=C(NCc1ccncc1)C1CCN(C(=O)c2cccc(Cl)c2)CC1", "GFP response vs DMSO": "465% [may fluoresce violet] (active)"}
{"smiles": "CCOC(=O)N1CCN(S(=O)(=O)c2ccc(-n3cnnn3)cc2)CC1", "GFP response vs DMSO": "93.2%"}
{"smiles": "C[n+]1ccc(/C=C/c2c[nH]c3ccccc23)cc1", "GFP response vs DMSO": "403% (active)"}
{"smiles": "C/C(=N/NS(=O)(=O)c1ccccc1)c1ccc(NC(=O)C(F)(F)F)cc1", "GFP response vs DMSO": "219% (active)"}
{"smiles": "CCc1cccc(C)c1NS(=O)(=O)c1cc(Br)cnc1N", "GFP response vs DMSO": "105%"}
{"smiles": "CCC(=O)c1cc(F)ccc1OCC(=O)Nc1ccc2c(c1)OCCO2", "GFP response vs DMSO": "104%"}
{"smiles": "CC(C)(C)c1ccccc1NC(=O)CN1C(=O)NC2(CCCC2)C1=O", "GFP response vs DMSO": "105%"}
{"smiles": "COc1ccc(CN2CCCC(N3CCc4ccccc4C3)C2)c(O)c1", "note": "(stereo not drawn)", "GFP response vs DMSO": "104%"}
{"smiles": "CCOc1ccc(NS(=O)(=O)c2ccc(C(=O)NCC(c3ccccc3OC)N3CCCC3)cc2)cc1", "note": "(stereo not drawn)", "GFP response vs DMSO": "102%"}
{"smiles": "CCOc1ncccc1C(=O)OCc1cn2cc(Cl)ccc2n1", "GFP response vs DMSO": "561% [may fluoresce violet] (active)"}
{"smiles": "Cc1ccc(SCc2cc(=O)[nH]c(N3CCCCC3)n2)cc1", "GFP response vs DMSO": "96.5%"}
{"smiles": "Cc1c(C(=O)Nc2cccc(-c3nnc4n3CCCCC4)c2)oc2ccccc12", "GFP response vs DMSO": "104%"}
{"smiles": "O=C(C1Cc2ccccc2CN1C(=O)c1ccco1)N1CCN(c2ccccc2)CC1", "note": "(stereo not drawn)", "GFP response vs DMSO": "93.4%"}
{"smiles": "Cc1cc(C)c(OCCN2CC(C)OC(C)C2)c(Br)c1", "note": "(stereo not drawn)", "GFP response vs DMSO": "101%"}
{"smiles": "CC(NC(=S)NC1CCCCC1)C(c1ccccc1)N1CCOCC1", "note": "(stereo not drawn)", "GFP response vs DMSO": "99.2%"}
{"smiles": "O=C(NCC(F)(F)F)Nc1nnc(C(F)(F)F)s1", "GFP response vs DMSO": "90.6%"}
{"smiles": "CSc1ccc(C#N)cc1NC(=O)c1cccc(Cl)c1", "GFP response vs DMSO": "102%"}
{"smiles": "CC(C)(C)OC(=O)c1c(N)n(CCCN2CCCC2=O)c2nc3ccccc3nc12", "GFP response vs DMSO": "107%"}
{"smiles": "COc1ccc(-c2nnn(Cc3nc(N)nc(N4CCCCC4)n3)n2)cc1", "GFP response vs DMSO": "107%"}
{"smiles": "Cc1ccc(Cl)c(OCC(=O)NN2CCN(C)CC2)c1", "GFP response vs DMSO": "103%"}
{"smiles": "O=C1C2N=NN(CC(=O)N3N=C(c4cccc5ccccc45)CC3c3ccccc3)C2C(=O)N1c1ccccc1", "note": "(stereo not drawn)", "GFP response vs DMSO": "299% [may fluoresce violet] (active)"}
{"smiles": "CCOc1ccc(CN(Cc2ccco2)C(c2cccs2)c2nnnn2C(C)(C)C)cc1", "note": "(stereo not drawn)", "GFP response vs DMSO": "98.9%"}
{"smiles": "O=C1N(Cc2ccc3c(c2)OCO3)c2ccccc2C1(O)c1c[nH]c2ccccc12", "note": "(stereo not drawn)", "GFP response vs DMSO": "104%"}
{"smiles": "Cc1c(-c2ccccc2)cn2c1-c1ccc(C)n1CC2", "GFP response vs DMSO": "106%"}
{"smiles": "COc1ccc(CNC(=O)C2CCN(C(=O)c3ccccc3)CC2)cc1", "GFP response vs DMSO": "96.9%"}
{"smiles": "Cc1ccc(C(=O)Nc2ccn(C)n2)cc1", "GFP response vs DMSO": "109%"}
{"smiles": "CCOC(=O)Cc1csc(NC(=O)CN(C)S(=O)(=O)c2ccc3c(c2)CCC(=O)N3)n1", "GFP response vs DMSO": "96%"}
{"smiles": "Cc1cc(=O)oc2c3c(cc(OCC(=O)NCc4ccccn4)c12)OC(C)(C)CC3", "GFP response vs DMSO": "100%"}
{"smiles": "Cc1nc2ccccc2c(=O)n1NC(=O)c1ccccc1", "GFP response vs DMSO": "99.1%"}
{"smiles": "COc1ccc2c(c1)C(=C(C#N)C#N)C(=O)N2CCc1ccccc1", "GFP response vs DMSO": "103%"}
{"smiles": "CC12CCC(=O)N1C(C(=O)NCCN1C(=O)S/C(=C\\c3ccccc3F)C1=O)CS2", "note": "(stereo not drawn)", "GFP response vs DMSO": "107%"}
{"smiles": "CC(=O)Nc1ccc(NC(=O)CC2CCCC2)cc1", "GFP response vs DMSO": "779% [may fluoresce violet] (active)"}
{"smiles": "CCOC(=O)c1c(NC(=O)CSc2nnc(CN3CCOCC3)n2C)sc2c1CCCC2", "GFP response vs DMSO": "99.8%"}
{"smiles": "C/C(=N\\NS(=O)(=O)c1ccc(Cl)cc1)c1ccc(NC(=O)c2ccco2)cc1", "GFP response vs DMSO": "102%"}
{"smiles": "CC(C)Cn1cnc2c1c(=O)n(CC(=O)NN)c(=O)n2Cc1ccccc1", "GFP response vs DMSO": "97.4%"}
{"smiles": "CCN1/C(=C\\c2ccc3ccccc3[n+]2CC)Sc2cc(C)ccc21", "GFP response vs DMSO": "1150% [may fluoresce green] (active)"}
{"smiles": "COc1ccc(-c2cn3cccnc3n2)cc1", "GFP response vs DMSO": "101%"}
{"smiles": "COCCN(C(=O)CCC(=O)Nc1ccccn1)C(C(=O)NCCC(C)C)c1ccc(OC)cc1", "note": "(stereo not drawn)", "GFP response vs DMSO": "107%"}
{"smiles": "COc1ccc(CC(NC(C)=O)C(=O)NC2CCN(C(=O)c3ccc(OC)c(OC)c3)CC2)cc1OC", "note": "(stereo not drawn)", "GFP response vs DMSO": "95.1%"}
{"smiles": "COCCN1C2=C(COC(C)(C)C2)C(=S)NC1c1ccccc1", "note": "(stereo not drawn)", "GFP response vs DMSO": "234% (active)"}
{"smiles": "COc1ccc(N2C(=O)CCC(C(=O)N(C)C3CCCCC3)C2c2ccc(OC)c(OC)c2)cc1", "note": "(stereo not drawn)", "GFP response vs DMSO": "99.1%"}
{"smiles": "Cc1ccc(C2Nc3cccc4cccc(c34)N2)cc1", "GFP response vs DMSO": "110%"}
{"smiles": "COc1ccccc1NS(=O)(=O)c1ccc(C)c(C(=O)NCC(c2ccco2)N(C)C)c1", "note": "(stereo not drawn)", "GFP response vs DMSO": "104%"}
{"smiles": "O=[N+]([O-])c1ccc(N/N=C/c2ccccc2)cc1", "GFP response vs DMSO": "102%"}
{"smiles": "Cc1cccc[n+]1CC(=O)c1ccccc1", "GFP response vs DMSO": "113%"}
{"smiles": "O=C(NC1CCCC1)C(=O)c1c[nH]c2ccccc12", "GFP response vs DMSO": "90.7%"}
{"smiles": "O=C(Cn1[nH]c(=O)c2ccccc2c1=O)Nc1cccc(-c2nnc3n2CCCCC3)c1", "GFP response vs DMSO": "224% [may fluoresce violet] (active)"}
{"smiles": "CCOc1ncccc1C(=O)OCC(=O)N1c2ccccc2CC1C", "note": "(stereo not drawn)", "GFP response vs DMSO": "92.2%"}
{"smiles": "CC(=O)C12CC(C)=C(C)CC1CC1C3CCC4=CC(=O)CCC4(C)C3CCC12C", "note": "(stereo not drawn)", "GFP response vs DMSO": "101%"}
{"smiles": "Cc1ccc(C23CC4CC(CC(C(=O)NCC(=O)O)(C4)C2)C3)cc1", "GFP response vs DMSO": "292% [may fluoresce violet] (active)"}
{"smiles": "COC(=O)/C(=C\\Nc1ccccc1)NC(=O)c1ccc(Cl)cc1Cl", "GFP response vs DMSO": "91.1%"}
{"smiles": "Cc1nc(-c2ccc(F)cc2)c(CC(=O)Nc2cc(S(=O)(=O)N3CCCCC3)ccc2C)s1", "GFP response vs DMSO": "105%"}
{"smiles": "O=C(Nc1ccccc1Cl)N1CCN(c2ccc3nncn3n2)CC1", "GFP response vs DMSO": "97.1%"}
